# Legend:
# Assay type in all cases: functional
# Plasmodium falciparum [1] = test: GSK_TCMDC: Inhibition of Plasmodium falciparum 3D7 in whole red blood cells, using parasite LDH activity as an index of growth. Test compounds present at 2uM
# Plasmodium falciparum [2] = test: GSK_TCMDC: Inhibition of Plasmodium falciparum Dd2 in whole red blood cells, using parasite LDH activity as an index of growth. Test compounds present at 2uM
# HepG2 = test: GSK_TCMDC: Percent inhibition of human HepG2 cell line. Test compounds present at 10uM.
SMILES,Inhibition (Plasmodium falciparum [1]) [%],Inhibition (Plasmodium falciparum [2]) [%],Inhibition (HepG2) [%]
Nc1ccc(-c2ccc(NC(=O)Nc3cc(C(F)(F)F)ccc3F)cc2)cn1,99,39,0
NC(=O)c1c(Cl)nc2ccccc2c1Cl,91,0,2
COc1c(F)ccc2ncc(Cl)c(CCN3CCC(NCc4ccc5c(n4)NC(=O)CS5)CC3)c12.Cl,98,29,30
Cl.OCCNc1nc(Nc2cccc(O)c2)nc2ccccc12,96,55,3
Cc1nc2ccccc2c(=O)n1/N=C/c1ccccc1[N+](=O)[O-],94,26,0
CON(CCCN(C)C)C(=N)N.Cl,92,0,3
CC(C)(C)Nc1cc(C2CC2)nc(-c2ccccn2)n1,88,75,0
NC(=O)C1Cc2ccccc2CN1CC(=O)Nc1ccccc1Sc1ccccc1 (stereo unspecified),100,99,5
CO/C(=C\C=C\c1cc2cc(Cl)c(Cl)cc2[nH]1)C(=O)NCCN1CCCCC1,81,86,16
CN1CCCN(Cc2ccc(-c3ccc(NC(=O)c4ccc(C#N)cc4)cc3)cc2)CC1.O=C(O)C(F)(F)F,91,28,30
COc1cc(COc2c(C)nc(N)nc2N)cc(OC)c1OC.Cl,100,0,7
Cc1cc(C)cc(NC(=S)NCCCCN2CCN(c3cccc(Cl)c3)CC2)c1,88,13,11
COc1ccc(-c2cccc(NC(=O)c3ccc(Cl)cc3)c2)cc1CNC(C)C.O=C(O)C(F)(F)F,100,44,53
Cc1cc(N[C@@H](CC(C)C)C(=O)NCc2cccc(F)c2)nc(NCCc2ccccc2)n1.O=C(O)C(F)(F)F,88,33,6
COc1c(CNCCCCCCNCc2cc(Cl)c3ccccc3c2OC)cc(Cl)c2ccccc12.CS(=O)(=O)O,96,45,100
COc1cccc(-c2cnc(N)c(-c3nc4ccc(C(F)(F)F)cc4[nH]3)c2)c1.Cl,99,30,5

SMILES,Inhibition (Plasmodium falciparum [1]) [%],Inhibition (Plasmodium falciparum [2]) [%],Inhibition (HepG2) [%]
CN1CCCN(Cc2cccc(-c3cccc(NC(=O)c4cccc(Cl)c4)c3)c2)CC1.O=C(O)C(F)(F)F,96,20,17
N#Cc1ccc(-c2ccc(C(=O)NCCCCN3CCC(c4ccncc4)CC3)cc2)cc1,94,16,34
O=C(Nc1cc(C(F)(F)F)cc(C(F)(F)F)c1)NC(CCCN1CCC2(CC1)OCc1ccccc12)c1ccc(Cl)c(Cl)c1 (stereo unspecified),94,87,26
Cc1[nH]c(C)c(-c2ccc(Oc3ccc(Cl)cc3)cc2)c(=O)c1Br,97,96,12
Cc1cccc2nc(-c3cccc(-c4ccc(NC(=O)c5ccc(=O)[nH]n5)cc4)c3)[nH]c12,100,27,18
Cc1cc(N[C@@H](CC(C)C)C(=O)NCCc2ccccc2)nc(NCCc2ccc(F)cc2)n1.O=C(O)C(F)(F)F,98,53,12
COc1cccc(CCc2cccc(CNC(C)=O)c2)c1,88,0,2
O=C(Nc1ccc([N+](=O)[O-])cc1)Nc1cc(OCC(F)(F)F)cc(OCC(F)(F)F)c1,100,100,71
FC(F)(F)c1ccc2[nH]c(-c3ccc(-c4cccc(CN5CCN(c6ccncc6)CC5)c4)cc3)nc2c1.O=C(O)C(F)(F)F,100,99,82
CC(=O)N1N=C(c2ccc(F)cc2)Sc2c1nc(C1CCCCC1)n2C(C)=O,92,9,4
Cc1nn(CCOC(=O)NC(NCC2COc3ccccc3O2)C(Cl)(Cl)Cl)cc1[N+](=O)[O-] (stereo unspecified),99,99,0
CCCc1cc(Cc2cnc(N)nc2N)cc2c1OC(C)C2C.Cl (stereo unspecified),98,0,32
Cc1cc(NC2CCCC2)nc(Nc2ccccc2F)n1,97,53,24
Cc1nc2nc(N)nc(N)c2c(C)c1Cc1ccc(O)cc1.Cl,94,0,64
COc1ccc(CNC(=N)Nc2nc(-c3ccc(OCCCn4ccnc4)cc3)cs2)cc1.Cl,100,67,15
CCOC(=O)C1=C(C)N=c2sc(=Cc3cc(Cl)ccc3O)c(=O)n2C1c1ccc2c(c1)OCO2 (stereo unspecified),96,91,0
